Experimental data from PubChem BioAssay (NCI).
This is part of a sample that, as a whole, favours compounds with a hit. Of some 83,000 tested, about 20% had one in any assay.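 How to read the values: 0–100, growth inhibition (40 = 60% inhibited); 0, no net growth; -100 to 0, cell death (-40 = 40% of starting cells died; -100 = all dead).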 A number with no mark means an inactive call. Calls of active or inactive are those of the source. The calls were made as follows: active = growth percent below 10; inactive = the rest.

Tested on: HCT-116 colon
Assay: NCI-60 one-dose screen, 48 h (100 = growth as untreated, 0 = no growth, -100 = all killed)
Settings: 10 µM unless noted

SMILES	growth
O=c1c2cc(F)ccc2sc2c(NCCCNCCO)nc3ccc(F)cc3c12	-72.8% (active)
COc1ccc2sc3c(NCCCNCCO)nc4ccccc4c3c(=O)c2c1	-79.3% (active)
COc1ccc(C(=O)/C=C/c2sc(Cl)nc2Cl)cc1	17.7%
O=C(O)c1cn(C2CC2)c2cc(N3CCN(C(=O)Nc4nc(-c5ccc(Cl)cc5)cs4)CC3)c(F)cc2c1=O	14.8%
Cn1cc(-c2cc3ncnc(Nc4ccc(CC(=O)Nc5cc(C(C)(C)C)nn5C)cc4)c3s2)cn1	39.2%
O=C(Nc1ccc(Cl)cc1F)c1ccccc1O	34.6%
Cc1cc(Cl)ccc1NS(=O)(=O)c1ccc(-c2cnc(C3CC3)o2)cc1	12.9%
COc1c(B(O)O)cc(F)cc1-c1nc2ccc3[nH]ncc3c2c2c1CCCC2	3.48% (active)
CCCCCCN(CCCCCC)c1ccc(/C=C2/SC(=O)NC2=O)c(C)c1	63.7%
Cc1[nH]c(C(=O)Nc2ccc(C(=O)NCCN)cc2OC(C)C)c(Cl)c1Cl	-50.1% (active)
COc1cc(/C=C/c2ccccc2)cc(OC)c1	92.4%
COC(=O)c1ccc2[nH]c(O)c(C(=Nc3ccc(N(C)C(=O)CN4CCN(C)CC4)cc3)c3ccccc3)c2c1	6.52% (active)
COc1cc(Nc2nc(NCCN)nc3cc[nH]c(=O)c23)cc(OC)c1	46.6%
O=c1c2cc(F)ccc2sc2c(NCCN3CCOCC3)nc3ccccc3c12	46.9%
O=C1c2cccc3cccc(c23)C(=O)N1Nc1nc(N2CCOCC2)nc(N2CCN(c3ccccc3)CC2)n1	31.2%
